Shiga toxin inh: A qHTS for Small Molecule Inhibitors of Shiga Toxin | Vero cells, Shiga toxin protein synthesis inhibition reporter | inhibition, % at 38.7 µM | hit rate 9.2% among 290,000; in the data active means inhibition mostly above about 28%, no sharp cut-off; inactive means mostly below about 43%; further: 0% is about no effect
NS1 function inh: qHTS Assay for Inhibitors of Influenza NS1 Protein Function; Potency, µM (highest dose often 46.1 µM), for inactives: at the top dose activity, positive = more growth; hit rate 0.4% among 270,000; AID 2326, 2010; calls by dose curve; further: potency means the concentration at half of the fitted maximal effect; actives are rising curves; nearly all actives have a fitted effect of over 50% in size
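Growth recovery, yeast-based: influenza A NS1 expressed in S. cerevisiae causes slow growth, and suppressors are detected by OD600. The parent strain without NS1 is used as positive control.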
Pf growth 48h: Primary qHTS for delayed death inhibitors of the malarial parasite plastid, 48 hour incubation; P. falciparum luciferase growth in erythrocytes, 48 h; Potency, µM (series often up to 28.7 µM), for inactives: at the highest dose activity change, negative = inhibition, usual class: inhibitors; hit rate 5.9% among 310,000; AID 504832, 2011; further: potency means the concentration at half of the fitted maximal effect; on the % scale 0 is the no-effect control and ±100 the full control effect
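Luciferase-expressing parasites in RBCs, 2% Hct / 0.1% parasitemia final; RPMI 1640 + 0.5% Albumax; 37 C, 5% CO2, one generation; luminescence read-out, lower signal = inhibition.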
SARS PLP yeast: qHTS of Yeast-based Assay for SARS-CoV PLP; Potency, µM (series often up to 32.9 µM), for inactives: at the top dose activity, positive = growth rescue, usual class: activators; S. cerevisiae expressing SARS-CoV PLpro, growth rescue; hit rate 0.19% among 330,000; calls by dose curve; further: potency means the concentration at half of the fitted maximal effect; 0% is about no effect; nearly all actives have a fitted effect of over 55% in size
Pf growth 96h: Primary qHTS for delayed death inhibitors of the malarial parasite plastid, 96 hour incubation. P. falciparum luciferase reporter growth, 96 h. Potency, µM (highest dose often 28.7 µM), for inactives: at the highest dose activity change, negative = inhibition, most hits filed as inhibitors. hit rate 6.9% among 320,000; further: potency means the concentration at half of the fitted maximal effect; on the % scale 0 is the no-effect control and ±100 the full control effect
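Cell-based qHTS: luciferase-tagged P. falciparum in erythrocytes (2% hematocrit, 0.05% parasitemia final) incubated with compounds for 96 hours, 37 C, 5% CO2; luciferase detection reagent then added and luminescence measured.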
CHX counter: Cycloheximide Counterscreen for Small Molecule Inhibitors of Shiga Toxin; cell reporter, cycloheximide protein synthesis inhibition counterscreen; max response, %; hit rate 12% among 300,000; AID 2314, 2010; in the data active means max response mostly above about 13%, no sharp cut-off; inactive means mostly below about 14%; further: read at 38.3 µM for the half of the compounds with a filed dose; 0% is about no effect
* marks the source's active call; other numbers are inactive results; ? = inconclusive; . = no result given. In the library only some 21% were active in any assay of this set; here they are far more common. Unless noted, the call rests on the fitted dose curve; in most records, active means well fitted inhibition curve with a large enough effect; inconclusive means small, poorly fitted or top-dose-only effect, or another doubt; inactive means no such curve, though single readings can be large or run the other way.

SMILES | Shiga toxin inh | NS1 function inh | Pf growth 48h | SARS PLP yeast | Pf growth 96h | CHX counter
CCOC(=O)c1c(C)oc2ccc(O)c(CN(C)C)c12 | -7 | 4% | -14% | -3% | -56% | -1
N/N=C/C(=N\Nc1ccc(Cl)cc1)C(=O)c1ccncc1 | -3 | -9% | ? | -2% | ? | 1
COc1ccc(CN(Cc2cccn2C)S(=O)(=O)c2cccc(C(F)(F)F)c2)cc1 | 20 | 0% | 12µM* | -4% | ? | 10
CCCCOc1ccc(-c2nc(/C=N/c3nccs3)c(O)o2)cc1 | 2 | 4% | 15% | -12% | 45% | 2
N=c1c(C(=O)NCc2ccc(F)cc2)cc2c(=O)n3ccccc3nc2n1CCCN1CCOCC1 | -13 | 2% | 1.7µM* | ? | 2.6µM* | -7
COc1ccc(C2=NOC(C(=O)N3CCOCC3)C2)cc1OC (stereo not drawn) | 50* | -17% | 109% | 7% | 109% | 18*
O=C(Cc1ccc(-n2c(=O)[nH]c3ccsc3c2=O)cc1)N1CCN(c2ccc(Cl)cc2)CC1 | -18 | 14% | -1% | -17% | ? | -1
COc1ccc(/C=N/NC(=O)c2ccc(O)cc2O)cc1CSc1ccccn1 | 64* | ? | 14% | 8% | ? | 40*
CCCOc1ccc(C(=O)Nc2ccc(S(=O)(=O)N3C[C@@H]4C[C@@H](C3)c3cccc(=O)n3C4)cc2)cc1 | . | . | 2.1µM* | 0% | 4.7µM* | .
COc1ccc(CN2C(=O)C(CC(C)C)Nc3ncnc(N4CCN(c5ccccn5)CC4)c32)cc1 (stereo not drawn) | . | . | ? | -2% | ? | .
Cc1nn(CC(N)=O)c(=O)c2ccccc12 | -14 | -5% | ? | -4% | 2.1µM* | -2
Cc1ccc(S(=O)(=O)Nc2ccccc2CNc2ncc(Br)cc2Br)cc1 | 14 | 0% | ? | -5% | ? | -3
c1cncc(Nc2nc(-c3cccs3)cs2)c1 | 103* | -77% | 2% | -18% | 2.9µM* | 63*
c1ccc2oc(NC3=NCN(C4CCCCC4)CN3)nc2c1 | 18 | -17% | 88% | -1% | 92% | 20*
CSc1ncccc1C(=O)N1CCCC(N2CCN(c3ccccc3F)CC2)C1 (stereo not drawn) | 1 | 7% | 67% | ? | ? | -3
O=C(O)c1cc(/C=N\O)ccc1OCc1ccccc1 | 23 | ? | 46% | 1% | . | 3
Nn1cnnc1N/N=C/c1cc(Br)cc(Br)c1O | -14 | -66% | 0% | 6% | 70% | -3
CCOc1ccc(NC(=S)NCc2ccco2)cc1 | 36 | . | 13% | 6% | 23% | 15
COc1ccc(/C=C/C(=O)c2ccc(Cl)cc2)c(OC)c1 | 80* | 13% | 134% | -10% | 43% | 43*
Cc1nc(NC(=S)NC(=O)c2cccs2)ccc1Br | 32* | 12% | -3% | 10% | ? | 31*
Cc1nn2c(N3CCCC3)c3c(nc2c1-c1ccccc1)CCC3 | 14 | -2% | ? | 0% | ? | 10
O=[N+]([O-])c1ccc(N2CCCCC2)cc1 | 45 | 5% | 34% | 1% | 27% | 27*
Cc1ccccc1C(=O)Nc1ccc(Cl)cn1 | 115* | -35% | 173% | -2% | ? | 24*
Cc1onc(-c2ccccc2Cl)c1C(=O)Nc1nc2c(s1)CCCC2 | 127* | -12% | ? | -5% | ? | 69*
COc1ccccc1CNCC(=O)Nc1ccc(N2CCOCC2)cc1 | -11 | 7% | -3% | -19% | 1% | 0
Cc1ccc(NC(=O)CN(C)C(=O)C2CC(=O)N(Cc3ccccc3)C2)cc1 (stereo not drawn) | -11 | 4% | 13% | 19% | 11% | -1
O=C1O/C(=C\C(=O)N2CCOCC2)c2ccccc21 | -31 | 1% | 32% | -6% | 23% | -3
NS(=O)(=O)c1c(Sc2ccccc2C(=O)O)ccc2ccccc12 | . | 9% | -5% | 2% | -1% | 30*
CCOC(=O)C1(CCCc2ccccc2)CCN(S(=O)(=O)N(C)C)CC1 | -5 | -18% | ? | -11% | 6% | 1
CC(C)(C)OC(=O)N/N=C\C=C\c1ccc2c(c1)OCO2 | 34* | -6% | 141% | -4% | 3.7µM* | 29*

Bioassay records deposited in PubChem by National Center for Advancing Translational Sciences (NCATS).
